About 1,600 (39%) of roughly 4,100 compounds were called active. Another 25% or so got no clear call; they are omitted. Calls follow the shape of the dose curve; as a rule, active = well fitted inhibition curve with a large enough effect; inconclusive = small, poorly fitted or top-dose-only effect; inactive = no such curve, though single readings can be large or run the other way. This is one part of the list.
Assay: qHTS Validation assay for Inhibitors of Plasmodium falciparum Dd2 growth in vitro; also: nearly all actives have a fitted effect of over 70% in size
Details: P. falciparum Dd2 in RBCs, SYBR Green growth, 72 h; series mostly up to 28.7 µM
Method in brief: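 P. falciparum Dd2-infected red blood cells (2.5% hematocrit, 0.3% parasitemia) grown 72 h at 37 °C under 5% O2 with compounds in a titration, 29 uM to 0.5 nM final. Growth read as SYBR Green-1 fluorescence after ~16 h lysis; artesunate 300 nM as positive control.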
With `Cn1nccc1C(=O)N1CCC2(CC1)NCCc1c2[nH]c2ccccc12` the Potency was “inactive”.
For `CC(C)c1ccc(C2c3[nH]c4ccccc4c3C[C@H]3C(=O)N(c4ccccc4C(=O)N4CCC(C(=O)O)CC4)C(=O)N23)cc1` (stereo not given in full), the Potency was 6.68 µM (active).
For `CC(C)(C)c1ccc(-c2cc(C[C@H]3CNCC[C@H]3CC(=O)N3CCN(c4ccccn4)CC3)no2)cc1`, the Potency was 15 µM (active).
For `COc1cccc(Nc2ccc3c(n2)C(C)(C(=O)NC2CCC2)CN(C)C3)c1` (stereo not given), the Potency was 15.3 µM (active).
In the case of `Cc1noc(C)c1-c1cc2c(cc(C)n2C)c(NCCN(C)C)n1`, the Potency is reported as “inactive”.
In the case of `CN(C)c1ccc(C(=O)NCc2nnc3cc(-c4nc(C5CC5)no4)ccn23)cc1`, the Potency is reported as “inactive”.
In the case of `Cc1ccc(C(=O)N2[C@@H]3CC[C@H]2CC(NC(=O)c2ccncc2)C3)cc1F` (stereo not given in full), the Potency is reported as “inactive”.
For `COc1ccc(C2C=C(c3ccc(Cl)cc3)Nc3nc(-c4ccc(Cl)cc4)nn32)cc1` (stereo not given), the Potency was 0.237 µM (active).
In the case of `O=[S+]1([O-])NCC2(CCN(CC3CC3)CC2)Nc2ccccc21`, the Potency is reported as “inactive”.
With `Cc1[nH]cnc1CSCCn1ccnc1-c1nccn1C` the Potency was “inactive”.
For `CCN(CC)C(=O)C[C@@H]1c2nc(NC(=O)c3cccc(F)c3)sc2C[C@@H]2[C@](C)(CO)[C@H](O)CC[C@]21C`, the Potency was 9.44 µM (active).
In the case of `c1ccc(Nc2cc3c(cn2)CN(Cc2ccsc2)CCN3)cc1`, the Potency is reported as 13.7 µM (active).
In the case of `Cc1cc(Nc2cccc(Cl)c2)nc(NCc2ccccc2)n1`, the Potency is reported as 8.41 µM (active).
With `CC(C)NC(=O)N1CCN(S(=O)(=O)c2ccccc2)[C@@H](C(=O)N[C@H](Cc2c[nH]c3ccccc23)C(N)=O)C1` the Potency was “inactive”.
For `CCc1noc(-c2nc(-c3ccc(OC)c(OC)c3)no2)n1`, the Potency was “inactive”.
For `COc1ccc(-c2csc(NC(=O)C(CC(=O)O)N3CCOCC3)n2)cc1` (stereo not given), the Potency was “inactive”.
For `Cc1cn2nc(C(=O)N3CCC(NC(=O)c4nccc5ccccc45)CC3)cc2c(=O)[nH]1`, the Potency was “inactive”.
In the case of `CC(=O)N(C)C1=C(N2CCOCC2)C(=O)c2ccccc2C1=O`, the Potency is reported as 0.842 µM (active).
In the case of `CCOc1cc(C(=O)N2CCc3c([nH]c4ccccc34)C2c2ccccc2)cc(OCC)c1OCC` (stereo not given), the Potency is reported as 7.5 µM (active).
For `N#Cc1ccc(CN2C[C@@H]3C(=O)N(CCN4CCc5ccccc5C4)C(=O)[C@@H]3C2)cc1`, the Potency was “inactive”.
With `O=C(C1CC1)N1CCc2cc(Br)cc(S(=O)(=O)N3CCN(c4cccc(C(F)(F)F)c4)CC3)c21` the Potency was 4.73 µM (active).
In the case of `Cc1cc(C(=O)Nc2cnn(Cc3ccc(Cl)cc3Cl)c2)no1`, the Potency is reported as 9.44 µM (active).
For `Cc1nn2c(c1-c1ccccc1-c1ccccc1)N(Cc1cccc(O)c1)CCC2`, the Potency was 4.85 µM (active).
With `c1ccc2cc3c(NCCN4CCOCC4)ccnc3cc2c1` the Potency was 1.68 µM (active).
With `CS(=O)(=O)c1ccc(-c2cnc([C@@H]3COCCN3Cc3ccccc3)[nH]2)cc1` the Potency was “inactive”.
For `c1ccc(CCc2nc3nccc(-c4ccc5c(c4)OCCCO5)n3n2)cc1`, the Potency was “inactive”.
For `CC(C)c1noc(-c2cccn3c(CNC(=O)c4cccc(Cl)c4)nnc23)n1`, the Potency was “inactive”.
With `CCOC(=O)C1CCN(C(=O)c2c(C)oc3c2C(=O)c2ccccc2C3=O)CC1` the Potency was 0.531 µM (active).
With `CCCCNc1nc2sc3c(c2c(=O)n1-c1cccc(Cl)c1)CCN(C)C3` the Potency was 9.44 µM (active).
In the case of `Cc1cccc(CN2CCCN(Cc3ccncc3)C(c3ccccc3)CC(=O)NCC2)c1` (stereo not given), the Potency is reported as 4.22 µM (active).
In the case of `COc1cnc(-c2ccccn2)nc1Sc1c(Cl)cccc1Cl`, the Potency is reported as 2.99 µM (active).
With `N#Cc1cc(C(=O)c2cc(Br)ccc2O)cn(C2CCCCC2)c1=O` the Potency was 0.668 µM (active).
With `O=C1NC2(CCN(C(=O)c3ccc(C(F)(F)F)cc3)CC2)COc2ccccc21` the Potency was 8.41 µM (active).
In the case of `Cn1c(SCC(=O)N2c3ccccc3CCc3ccccc32)nnc1-c1cc2ccccc2cc1O`, the Potency is reported as 8.41 µM (active).
For `O=C(c1ccco1)N1CC(Oc2cccc(-c3nc(-c4ccccc4)no3)c2)C1`, the Potency was “inactive”.
With `O=C1[C@H]2CN(Cc3cc(F)ccc3F)C[C@H]2C(=O)N1Cc1ccc2c(c1)OCO2` the Potency was “inactive”.
In the case of `O=C(Cn1ccn2nc(-c3ccc(F)cc3)c(CO)c2c1=O)Nc1ccc(Cl)cc1F`, the Potency is reported as “inactive”.
With `CCc1cc(C(=O)OC)c(NC(=O)CN2CCN(C(=O)c3ccco3)CC2)s1` the Potency was 5.96 µM (active).
In the case of `CCOC(=O)C1CCCN(C(=O)c2ccc3c(c2)N(Cc2ccccc2)C(=O)c2ccccc2S3(=O)=O)C1` (stereo not given), the Potency is reported as 6.68 µM (active).
With `CCN(CC)c1ccc(NC(=O)COc2ccccc2C#N)cc1S(=O)(=O)Nc1ccccc1OC` the Potency was 7.5 µM (active).
In the case of `C=CCCC(=O)Nc1nc(C)c(-c2csc(Nc3ccc(Cl)cc3)n2)s1`, the Potency is reported as “inactive”.
With `COc1ccc(C(=O)Nc2ccc([C@H]3OCC(=O)N(C(C)C)[C@@H]3CO)cc2)cc1` the Potency was “inactive”.
With `CN(C)C[C@@H]1CN(Cc2ccccc2)C[C@H]1NC(=O)c1ccncn1` the Potency was “inactive”.
For `Cc1ccccc1NC(=O)c1cc(C(=O)c2cc(Cl)ccc2O)cn(-c2ccccc2C)c1=O`, the Potency was 0.376 µM (active).
With `COc1ccc(-c2noc([C@@H]3C[C@H](NS(=O)(=O)c4ccc(OC)cc4)CN3C)n2)cc1` the Potency was “inactive”.
In the case of `O=C(Nc1ccc(CN2CCOCC2)cc1)c1ccc(-c2ccc(Br)cc2)o1`, the Potency is reported as “inactive”.
With `CCn1ncc(CN2CCCC23CCN(c2cc(C)nc4ccccc24)CC3)c1C` the Potency was 5.31 µM (active).
For `COc1ccc(-n2cc(CNC3CCN(C)CC3)c(-c3cccc(F)c3)n2)cc1`, the Potency was 10.6 µM (active).
With `CC(C)CCNC(=O)c1ccc2c(c1)CC(=O)N2Cc1ccccc1` the Potency was “inactive”.
With `CC(=O)N1CCc2cc(S(=O)(=O)NC(Cc3ccccc3)C(=O)Nc3cc(C)cc(C)c3)ccc21` (stereo not given) the Potency was “inactive”.
With `CCOC(=O)c1cc(C)n(Cc2ccc(OCC)c(OC)c2)c1C` the Potency was 10.6 µM (active).
For `CCOc1ccc(NC(=O)c2cnn3c2NC(c2cccc(OC)c2)=CC3c2ccccc2)cc1` (stereo not given), the Potency was 4.73 µM (active).
With `COc1ccc(C(=O)OCCc2cc3ccccc3c(=O)o2)cc1` the Potency was “inactive”.
In the case of `Cc1ccc(S(=O)(=O)N2CC3CCCC2C3)cc1` (stereo not given), the Potency is reported as “inactive”.
For `O=C(c1ccncc1)N1CCC(Cc2nc(-c3ccccc3)n[nH]2)CC1`, the Potency was “inactive”.
For `CC1(COc2ccccc2)COc2ccc(C(=O)NCc3cnccn3)cc2N1` (stereo not given), the Potency was “inactive”.
With `Cc1ccoc1C(=O)N1C[C@@H](COCC2CC2)[C@H](c2ccncc2)C1` the Potency was “inactive”.
With `O=C(NC(=S)Nc1ccc2c(c1)OCCO2)c1ccccc1F` the Potency was “inactive”.
In the case of `CCCC(O)(c1ccc(Cl)cc1)C(CN1CCOCC1)c1ccc(Cl)cc1` (stereo not given), the Potency is reported as 4.73 µM (active).
In the case of `CC1=C(C(=O)Nc2ccc(C)cc2C)C(c2ccc(Br)cc2)n2ncc(C(=O)Nc3cccc(C)c3)c2N1` (stereo not given), the Potency is reported as 3.35 µM (active).
In the case of `CCc1cccc(C)c1Nc1c(-c2cccc(O)c2)nc2sccn12`, the Potency is reported as “inactive”.
With `Cc1ccc(-c2nc(NC(=O)c3cc(C(C)(C)C)nn3C)sc2C)cc1Cl` the Potency was 10.6 µM (active).
In the case of `COc1ccc(CNC(=O)CCc2c(C)nn(-c3ccc(N4CCOCC4)nn3)c2C)cc1`, the Potency is reported as “inactive”.
For `CC1(c2ccccn2)Nc2ccccc2-c2nc3ccccc3n21` (stereo not given), the Potency was 5.31 µM (active).
In the case of `CS(=O)(=O)c1ccc(C(=O)Nc2ccc(-c3nc4ccccc4[nH]3)cc2)cc1`, the Potency is reported as 7.5 µM (active).
For `Cc1noc(C)c1-c1nccc2c(=O)cc(N(C)c3ccccc3)oc12`, the Potency was 17.2 µM (active).
In the case of `COc1cc(OC)c(NC(=O)n2ncc3cc(Cl)ccc32)cc1Cl`, the Potency is reported as “inactive”.
With `CCOC(=O)c1c[nH]c2cc(OCC(C)C)c(OCC(C)C)cc2c1=O` the Potency was 0.944 µM (active).
For `CNC(=O)[C@@H](c1ccc(Cl)cc1)N1CCC[C@H]1C(=O)N1CC[C@@H](O)C1`, the Potency was “inactive”.
In the case of `CC1(CNc2ccccc2)COc2ccc(C(=O)NCc3cccs3)cc2N1` (stereo not given), the Potency is reported as “inactive”.
With `Cc1nc(-c2ccccc2)n(CC(=O)Nc2ccc(Cl)cc2)c(=O)c1CCO` the Potency was 16.8 µM (active).
For `CCN1CCN(Cc2ccc(NC(=O)c3cc(NC(=O)C4=NN(c5ccccc5)C(=O)C4)cc(OC)c3)cc2C(F)(F)F)CC1`, the Potency was 8.41 µM (active).
With `CC(OC(=O)CCc1cc(C(C)(C)C)c(O)c(C(C)(C)C)c1)C(=O)NC1CC1` (stereo not given) the Potency was 4.73 µM (active).
With `CC(=O)c1sc2c(c1C)c(=O)n(-c1ccc(Cl)cc1)c(=O)n2Cc1cc(=O)n2cc(Cl)ccc2n1` the Potency was 7.5 µM (active).
For `COc1ccc(Nc2cc(C)nc3ncnn23)cc1Cl`, the Potency was “inactive”.
For `COc1ccccc1NC(=O)CN1CCN(C2c3ccccc3-c3ccccc32)CC1`, the Potency was 15 µM (active).
With `C=C(C)COc1ccc(-c2n[nH]c(C)c2-c2ccccc2)c(O)c1` the Potency was 4.73 µM (active).
For `Cc1ccc(NC(=O)C2CCN(S(=O)(=O)c3ccc4[nH]c(=O)ccc4c3)CC2)cc1C`, the Potency was “inactive”.
With `O=S(=O)(c1ccccc1)N1CCCC(Cc2noc(-c3ccncc3)n2)C1` (stereo not given) the Potency was “inactive”.
For `CC(=O)C1=C(c2ccc(Cl)cc2)N(C(C)=O)n2c(nnc2C2CCCCC2)S1`, the Potency was 4.73 µM (active).
In the case of `O=C(NCc1nnc2ccc(-c3ccccc3)nn12)c1cc(Cl)ccc1F`, the Potency is reported as “inactive”.
For `OC1CCN(c2cc(N3CCOC(c4ccc(F)cc4)C3)ncn2)CC1` (stereo not given), the Potency was “inactive”.
In the case of `Cc1c(C#N)c2ccccc2n1CCOc1ccccc1F`, the Potency is reported as 1.68 µM (active).
In the case of `N#Cc1nc(Nc2cc(F)cc(F)c2)c2ncn(CC(F)F)c2n1`, the Potency is reported as 4.73 µM (active).
In the case of `Cc1ccc(NC(=O)Cn2ccnc2)cc1C`, the Potency is reported as “inactive”.
With `CC(OC(=O)c1ccc(OCC2CCCO2)cc1)C(=O)N(C)Cc1ccccc1` (stereo not given) the Potency was “inactive”.
In the case of `Cc1nn(-c2ccc(C(C)(C)C)cc2)c(C)c1[C@@H]1C=C[C@@H](NC(=O)c2ccco2)C1`, the Potency is reported as 12.2 µM (active).
In the case of `c1ccc(CCNc2nc(-c3ccccn3)nc3ccccc23)cc1`, the Potency is reported as 4.73 µM (active).
With `O=C(c1ccc2nc[nH]c2c1)N1CCCC2(C1)Nc1cccnc1NC2=NC1CCCC1` (stereo not given) the Potency was “inactive”.
With `COCc1cc(=O)n(CC(=O)NCc2cccc(OC)c2)c(N2CCOCC2)n1` the Potency was “inactive”.
For `Cc1nc(C)c(C(=O)NCC2CCCCC(=O)N2)s1` (stereo not given), the Potency was “inactive”.
For `COc1ccc(-c2cc3ccc(O)c(CN4CCCC(C)C4)c3oc2=O)cc1` (stereo not given), the Potency was 2.37 µM (active).
With `Cc1ccc2c(c1)c(C(=O)N1CCC3(CCNC(=O)CC3)CC1)nn2C` the Potency was “inactive”.
With `Cc1ccc2nc(C)cc(Nc3ccc([N+](=O)[O-])cc3)c2c1` the Potency was 6.68 µM (active).
With `CC1(C)C(=O)N(CC2CCOCC2)[C@H]2CN(CCCc3ccccc3)C[C@@H]2[S+]1(=O)[O-]` the Potency was “inactive”.
Potency is read from the fitted curve at half-maximal effect.
